Screen size: about 39,000 compounds; about 3,300 (8.5%) were called active. The sample holds actives, similar compounds and a random draw of the others, so the mix is not that of the screen.

The assay concerns HepG2. Kind of assay: cytotoxicity call (relative viability < 0.9). Conditions: 10 µM.
For `C[C@H]1CCCCO[C@H](CN(C)Cc2ccc(C(F)(F)F)cc2)[C@@H](C)CN([C@@H](C)CO)C(=O)c2cc(NS(=O)(=O)c3cccs3)ccc2O1`, the cytotoxicity call is “inactive”. As to `CC(C)Cn1c(N)cc(=O)n(C)c1=O`, the cytotoxicity call is “inactive”. The same measure for `CN1CCN(C(=O)C[C@H]2CC[C@H](NC(=O)Cc3ccccn3)[C@@H](CO)O2)CC1`: “inactive”. `C[C@H](CO)N1C[C@H](C)[C@@H](CN(C)C(=O)Nc2ccc(C(F)(F)F)cc2)Oc2c(NC(=O)NC3CCCCC3)cccc2C1=O`: the cytotoxicity call is “inactive”.

Regarding `C[C@@H]1CN([C@H](C)CO)C(=O)Cc2cc(NC(=O)Nc3cccc4ccccc34)ccc2O[C@H]1CN(C)Cc1ccccc1`, the cytotoxicity call was “inactive”. For `COc1ccsc1C(N)=O`, the cytotoxicity call is “inactive”. `O=C(C[C@@H]1C[C@@H]2c3cc(NS(=O)(=O)c4ccc(F)cc4)ccc3O[C@@H]2[C@H](CO)O1)N1CCCCC1`: the cytotoxicity call was “inactive”. Turning to `C[C@H](CO)N1C[C@H](C)[C@H](CN(C)S(=O)(=O)c2cn(C)cn2)OCc2ccccc2-c2ccccc2C1=O`, the cytotoxicity call is “inactive”. Consider `COc1ccc(S(=O)(=O)N(C)C[C@@H]2OCCCC[C@@H](C)Oc3ccc(NC(=O)Nc4ccc(F)cc4)cc3C(=O)N([C@@H](C)CO)C[C@H]2C)cc1`, for which the cytotoxicity call was “inactive”.

As to `C[C@@H]1CN([C@H](C)CO)C(=O)c2cc(NC(=O)Nc3ccc4c(c3)OCO4)ccc2O[C@@H](C)CCCCO[C@@H]1CN(C)Cc1ccc2c(c1)OCO2`, the cytotoxicity call is “active”.

With `Cc1ccc(S(=O)(=O)Nc2cccc3c2O[C@H](CN(C)S(=O)(=O)c2ccccc2)[C@@H](C)CN([C@H](C)CO)C3=O)cc1`, the cytotoxicity call was “inactive”. The same measure for `C[C@H]1CN([C@@H](C)CO)C(=O)c2cccc(NC(=O)C3CCCCC3)c2O[C@H]1CN(C)Cc1ccc(Oc2ccccc2)cc1`: “inactive”; for `C=CCOC(=O)[C@@H]1[C@H]2C(=O)O[C@H](c3ccccc3)[C@H](c3ccccc3)N2[C@H](c2ccc(OCCOC(=O)[C@H]3C[C@H]4C(=O)N5CCC[C@H]5C(=O)N4[C@H]3c3ccc(O)cc3)cc2)[C@@]12C(=O)Nc1ccccc12`: “inactive”. In the case of `COc1ccc(CN2CCN(C(c3ccc(F)cc3)c3ccc(F)cc3)CC2)c(OC)c1OC.Cl` it was “active”; in that of `C[C@H](CO)N1C[C@H](C)[C@@H](CN(C)Cc2ccc(Cl)c(Cl)c2)Oc2ccc(NC(=O)Nc3ccccc3)cc2C1=O`, “inactive”. As to `Cc1cc(C)c2c(c1)NC(=O)C[C@H]2c1cccc(Cl)c1Cl`, the cytotoxicity call is “active”. Take `Cc1csc2sc(COC(=O)Nc3ccccc3)c(C)c12`: the cytotoxicity call was “inactive”. Turning to `CO[C@H]1CN(C)C(=O)c2cc(NS(=O)(=O)CC(F)(F)F)ccc2OC[C@@H](C)N(C(=O)c2ccc3c(c2)OCO3)C[C@H]1C`, the cytotoxicity call was “inactive”. In the case of `C[C@H]1CN([C@@H](C)CO)C(=O)Cc2cc(NC(=O)CCCCCC(=O)Nc3ccccc3N)ccc2O[C@@H]1CN(C)Cc1ccc(-c2ccccc2)cc1` it was “inactive”. `Cc1ccc(C(=O)Nc2ccc(Oc3cc4cnn(C)c4cc3-c3cn[nH]c3)c(F)c2)c(=O)n1-c1ccc(F)cc1`: the cytotoxicity call is “active”. On to `C[C@H]1CCCCO[C@@H](CN(C)C(=O)c2ccncc2)[C@@H](C)CN([C@@H](C)CO)C(=O)c2cc(NS(=O)(=O)c3ccc(Cl)cc3)ccc2O1`, for which the cytotoxicity call was “inactive”. As for `Cc1noc(C)c1NC(=O)Nc1cccc2c1O[C@@H](CN(C)S(C)(=O)=O)[C@H](C)CN([C@H](C)CO)C2=O`, the cytotoxicity call is “inactive”. The same measure for `C[C@H]1CN([C@@H](C)CO)C(=O)c2cc(NC(=O)Nc3cccc4ccccc34)ccc2O[C@@H]1CN(C)C(=O)Nc1ccc(F)cc1`: “inactive”; for `COC(=O)C[C@H]1O[C@]2(C(=O)N(Cc3ccccc3)c3ccc(I)cc32)[C@@H](C)[C@@H]1[Si](C)(C)c1ccc(OC)cc1`: “inactive”; for `C[C@H](CO)N1C[C@H](C)[C@@H](CN(C)C(=O)Nc2cccc3ccccc23)Oc2ccc(NC(=O)Cc3ccccc3)cc2CC1=O`: “inactive”. As to `COc1ccc([C@H]2CNCCN2)cc1`, the cytotoxicity call is “inactive”. For `COc1ccc(CN(C)C[C@H]2Oc3ccc(NS(=O)(=O)c4cn(C)cn4)cc3CC(=O)N([C@@H](C)CO)C[C@H]2C)cc1`, the cytotoxicity call was “inactive”.

Take `C[C@H]1CCCCO[C@@H](CN(C)C(=O)c2ccccc2)[C@@H](C)CN([C@@H](C)CO)C(=O)c2cc(NC(=O)NC3CCCCC3)ccc2O1`: the cytotoxicity call is “inactive”. The same measure for `C[C@H]1CN([C@@H](C)CO)C(=O)Cc2cc(NC(=O)Cc3cn(C)c4ccccc34)ccc2O[C@@H]1CN(C)Cc1ccc(Cl)c(Cl)c1`: “inactive”. Regarding `C=CCC[C@@H](Cc1ccc(F)cc1)C(=O)OC[C@H](Cc1c[nH]c2ccccc12)NC(=O)[C@H](CC=C)CC(=O)N(CCO)Cc1ccccc1`, the cytotoxicity call was “inactive”. The same measure for `C[C@H](CO)N1C[C@H](C)[C@H](CN(C)Cc2ccc(Oc3ccccc3)cc2)Oc2c(NC(=O)CCCCCC(=O)Nc3ccccc3N)cccc2C1=O`: “inactive”; for `C[C@@H]1CN([C@H](C)CO)C(=O)c2c(c3ccccc3n2C)-c2ccccc2CO[C@H]1CN(C)C(=O)CCC(F)(F)F`: “inactive”; for `C[C@@H]1CN([C@H](C)CO)C(=O)c2cc(C3=CCCCC3)cnc2O[C@H]1CN(C)C(=O)CN1CCOCC1`: “active”. In the case of `C[C@@H]1CN([C@H](C)CO)C(=O)c2cc(NC(=O)c3ccccc3)ccc2O[C@@H](C)CCCCO[C@H]1CN(C)Cc1ccc(Cl)c(Cl)c1` it was “active”. As to `N[C@H]1[C@H](CCCCC(=O)O)SC[C@@H]1N`, the cytotoxicity call is “inactive”. With `C[C@H](CO)N1C[C@H](C)[C@H](CN(C)Cc2ccc(C(=O)O)cc2)Oc2c(NC(=O)C3CC3)cccc2C1=O`, the cytotoxicity call is “inactive”. Consider `C[C@@H]1CN([C@@H](C)CO)S(=O)(=O)c2ccc(C3=CCCC3)cc2O[C@@H]1CN(C)C(=O)C1CCOCC1`, for which the cytotoxicity call is “inactive”.

Values taken from the antibiotic and cytotoxicity screens of Wong et al. (2023).
